What all share (assay): NCI-60 one-dose screen, 48 h (100 = growth as untreated, 0 = no growth, -100 = all killed)
What all share (conditions): 10 µM unless noted

The test system of experiment [1] is DU-145 prostate.
Experiment [2] deals with K-562 leukemia.
The test system of experiment [3] is MALME-3M melanoma.
The test system of experiment [4] is MDA-MB-231 breast.
Experiment [5] concerns RXF 393 renal.
Experiment [6] relates to SF-268 CNS.
The test system of experiment [7] is SF-295 CNS.
Experiment [8] concerns SF-539 CNS.
For experiment [9], the system named is UACC-257 melanoma.
The subject of experiment [10] is M14 melanoma.
For experiment [11], the system named is HCT-15 colon.
Experiment [12] concerns HT29 colon.
Experiment [13] deals with SNB-75 CNS.
Experiment [14] has as its system SNB-19 CNS.
In experiment [15] the test system is U251 CNS.
In experiment [16] the test system is PC-3 prostate.
Experiment [17] relates to SK-MEL-5 melanoma.
Experiment [18] relates to UACC-62 melanoma.
Experiment [19] deals with LOX IMVI melanoma.
The test system of experiment [20] is SK-MEL-28 melanoma.

The source of these data is PubChem BioAssay (NCI).

Structures are written as SMILES. The panel holds about 83,000 compounds, 20% with a hit somewhere; the sample as a whole holds those more often.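 Values shown are percent growth following 48 h exposure of cells in 96-well plates to a single concentration of compound; below 10 was considered active.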 Unmarked numbers belong to inactive results. Activity calls are given as the source filed them.

Consider `CCCSc1nc2ccc(C)cc2cc1/C=[N+](\[O-])c1ccccc1`, for which the growth in [1] is 42%; in experiment [2], 40.4%; in [3], 46.2%; in experiment [4], 51.1%; in [5], 69.4%; in [6] it was 45.5%. The growth was 98.8% in [7]; 1.38% (active) in experiment [8]; 63.3% in experiment [9]; 6.91% (active) in experiment [10]; 11.5% in experiment [11]; 10% (active) in [12]. The growth in experiment [13] is 21.4%; in experiment [14], 37.2%; in [15], 12.8%; in experiment [16], 23.1%; in [17] it was 27.6%; in experiment [18], 31.3%. Moreover, the growth in experiment [19] is 19%; in [20], 48.3%.
Consider `COc1cc(C(=O)N2N=C(c3ccc(S(C)(=O)=O)cc3)CC2c2ccco2)cc(OC)c1OC` (stereo not given), for which the growth was 82.5% in experiment [1]; 73.2% in [2]; 61.7% in [3]; 66.4% in experiment [4]; 66.4% in experiment [5]; 87.6% in [6]. The growth in [7] was 42.9%; in experiment [8] it was 79.1%; in [9] it was 80.6%; in experiment [10], 65.2%; in [11] it was 39.4%; in experiment [12], 24.9%. Further, the growth in experiment [13] is 46.9%; in experiment [14] it was 75.9%; in experiment [15], 57.7%; in experiment [16], 51%; in experiment [17], 39.8%; in experiment [18] it was 29.3%. Further, the growth in [19] is 50.5%; in experiment [20], 89.2%.
Take `Cc1[nH]c(C(=O)Nc2ccc(C(=O)N3CCNCC3)cc2OC(C)C)c(Cl)c1Cl`: the growth in experiment [1] was 68.1%; in [2], -28.6% (active); in experiment [3], 72.6%; in experiment [4], 22.9%; in [5], 71.3%; in experiment [6] it was 74.4%. The growth in experiment [7] is 107%; in experiment [8], 80.8%; in experiment [9] it was 101%; in experiment [10], 45.5%; in experiment [11], 49.7%; in [12], 9.76% (active). Moreover, the growth is 77.5% in experiment [13]; 77.5% in [14]; 35.8% in [15]; 71.5% in experiment [16]; 93.4% in [17]; 102% in [18]. Further, the results for the growth in experiment [19] and in experiment [20] were -16% (active) and 105%, respectively.
Take `Cc1ccc2sc3c(NCCCN)nc4ccccc4c3c(=O)c2c1`: the growth in [1] is 15.4%; in experiment [2] it was -37.7% (active); in experiment [3], 104%; in experiment [4], -14.6% (active); in experiment [5], 71.4%; in experiment [6], 65.1%. For the same compound, the growth was 88% in experiment [7]; 58% in [8]; 101% in experiment [9]; 15% in experiment [10]; -12.2% (active) in experiment [11]; -47.4% (active) in [12]. For the same compound, the growth in experiment [13] is 78.1%; in experiment [14] it was 74.6%; in experiment [15] it was 6.32% (active); in [16] it was 65.4%; in [17], 90.6%; in [18] it was 94.1%. Moreover, the growth in [19] was -97.7% (active); in experiment [20], 95.3%.
Consider `Cc1cccc2c(=O)c3c(sc12)c(NCc1ccccc1)nc1ccccc13`, for which the growth is 102% in experiment [1]; 101% in experiment [2]; 110% in experiment [3]; 89.4% in experiment [4]; 107% in [5]; 107% in experiment [6]. Moreover, the growth in experiment [7] is 98.9%; in experiment [8], 102%; in experiment [9] it was 104%; in experiment [10], 103%; in [11], 64.3%; in experiment [12], 83.4%. In addition, the growth in experiment [13] was 96.1%; in [14] it was 107%; in [15] it was 101%; in [16], 89.1%; in experiment [17], 94.5%; in experiment [18] it was 74.3%. Also, the figures for the growth in experiment [19] and in experiment [20] were 93.6% and 116%, respectively.
Take `O=C(Oc1cccc2ccccc12)Oc1cccc2ccccc12`: the growth was 104% in experiment [1]; 103% in experiment [2]; 98% in experiment [3]; 94.2% in [4]; 115% in [5]; 75.3% in experiment [6]. Also, the growth in experiment [7] is 109%; in experiment [8] it was 101%; in experiment [9], 127%; in experiment [10] it was 96.2%; in experiment [11] it was 106%; in experiment [12], 118%. For the same compound, the growth in [13] was 94.6%; in experiment [14] it was 103%; in [15], 103%; in [16], 71.6%; in [17], 106%; in experiment [18], 103%. The growth is 99.2% in experiment [19] and 118% in experiment [20].
